HT1080-NT tox – kills 2HG-producing HT-1080-NT fibrosarcoma cells | Potency, µM (highest dose often 46.1 µM), inactives show at the highest dose activity, negative = less viability, hits mostly cytotoxic | HT-1080-NT fibrosarcoma viability, CellTiter-Glo ATP luminescence, 48 h | 360,000 tested, 1.6% active;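 further: NT is the 2HG producing partner of a matched IDH1 knockdown line; potency means the concentration at half of the fitted maximal effect; 0% = DMSO-treated cells and -100% = media-only wells without cells; nearly all actives have a fitted effect of over 55% in size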
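Fibrosarcoma NT cells, 750 per well in 5% FBS RPMI, were exposed to compound for 48 hours. Viability: CellTiter-Glo luminescence.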
HT1080 IDH1KD tx – toxicity to HT-1080 IDH1 knockdown cells (counter line); AID 686971; HT-1080 IDH1 knockdown viability, ATP luminescence, 48 h; Potency, µM (series often up to 46.1 µM), inactives show at the top dose activity, negative = toxicity, actives largely listed as cytotoxic; 360,000 tested, 2% active;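 further: potency means the concentration at half of the fitted maximal effect; 0% = DMSO wells and -100% = cell-free medium wells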
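Luminescent ATP read-out (CellTiter-Glo, 10 min at room temperature) after 48 h compound exposure at 37 °C gave viability of IDH1-knockdown HT-1080 cells. Activity was normalised to DMSO and cell-free wells, then fitted as concentration-response curves.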
DT40 TDP1 no CPT – qHTS for Inhibitors of human tyrosyl-DNA phosphodiesterase 1 (TDP1): qHTS in cells in absence of CPT; DT40 Tdp1-/- hTDP1 cells, no CPT, ATP luminescence, 48 h; Potency, µM (titrated, usually from 46.2 µM), for inactives: top-dose activity change, negative = growth inhibition, actives largely listed as inhibitors; 420,000 tested, 15% active; further: potency means the concentration at half of the fitted maximal effect; nearly all actives have a fitted effect of over 55% in size
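Growth of hTDP1-complemented DT40 Tdp1-knockout cells is measured by ATP luminescence after at least 48 hr compound exposure at 37 °C, with DMSO substituting for the 20 nM CPT used in the parallel screen.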
TDP1 cell CPT – growth inhibition of DT40 Tdp1-/-;hTDP1 cells with camptothecin (screen for TDP1 inhibitors). chicken DT40 Tdp1-/-;hTDP1 cells + 20 nM CPT, ATP luminescence, 48 h. Potency, µM (doses to about 46.2 µM), without a hit: at the top dose activity change, negative = growth inhibition, usual class: inhibitors. 420,000 tested, 12% active. AID 686979; further: potency means the concentration at half of the fitted maximal effect; nearly all actives have a fitted effect of over 55% in size
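Chicken DT40 Tdp1-/- cells complemented with human TDP1, 400 cells/well, exposed to compounds plus 20 nM camptothecin for at least 48 h at 37 C; viability read as ATP content by CellTiter-Glo luminescence.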
IL-1B inflam inh – blocks inflammasome-driven IL-1 beta release; THP-1 LPS/ATP IL-1B secretion, AlphaLISA, 16 h; active compounds read low; 360,000 tested, 4.7% active; AID 743279; activity change, % at 57.5 µM; in the data active means activity change below about -50%; inconclusive means mostly about -30% to -49%
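THP-1 cells pretreated 1 hr with compounds (up to 57.5 uM final), then stimulated with LPS (250 ng/mL final) plus ATP (1.25 mM final); secreted IL-1B measured by AlphaLISA after 16 hr, decreased signal indicating inhibition.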
ALOX12 inh – blocks human arachidonate 12S-lipoxygenase; P18054; purified 12hLO, xylenol orange hydroperoxide absorbance; Potency, µM (series often up to 108 µM), inactives show at the top dose activity change, negative = inhibition, actives largely listed as inhibitors; 580,000 tested, 1.1% active; further: potency means the concentration at half of the fitted maximal effect
Target sequence (P18054 whole entry, looked up): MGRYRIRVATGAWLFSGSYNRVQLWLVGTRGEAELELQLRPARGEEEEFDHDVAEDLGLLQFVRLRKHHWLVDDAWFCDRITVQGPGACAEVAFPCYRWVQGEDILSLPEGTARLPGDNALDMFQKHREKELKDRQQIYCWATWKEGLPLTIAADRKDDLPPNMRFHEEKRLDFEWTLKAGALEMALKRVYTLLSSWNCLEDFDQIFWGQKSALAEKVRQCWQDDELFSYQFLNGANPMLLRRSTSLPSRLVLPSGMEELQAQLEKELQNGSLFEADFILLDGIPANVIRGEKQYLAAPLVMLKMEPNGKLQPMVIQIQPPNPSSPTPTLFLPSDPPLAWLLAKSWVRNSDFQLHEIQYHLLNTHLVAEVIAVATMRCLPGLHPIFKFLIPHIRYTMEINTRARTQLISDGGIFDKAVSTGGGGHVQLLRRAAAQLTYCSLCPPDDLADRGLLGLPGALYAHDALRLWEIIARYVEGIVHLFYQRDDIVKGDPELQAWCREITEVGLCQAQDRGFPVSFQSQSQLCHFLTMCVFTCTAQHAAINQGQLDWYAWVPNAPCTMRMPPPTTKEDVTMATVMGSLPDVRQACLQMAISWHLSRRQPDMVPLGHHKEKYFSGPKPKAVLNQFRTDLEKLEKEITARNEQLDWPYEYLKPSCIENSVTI
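Purified human 12hLO (150 nM final) in 25 mM Hepes, 0.01% Triton X-100, pH 7.0 was preincubated 15 min at room temperature with compound. Then 40 uM arachidonic acid was added, 30 min. Hydroperoxide was read by Fe-XO absorbance ratio 573/405 nm.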
The depositor's hits bear a star; ? = inconclusive; . = no result given; [ ] = remark or other dose. This is one part of a sample in which hits are shown more often than they occur. Unless noted, the call rests on the fitted dose curve; in most records, active means well fitted curve in the direction sought with a large enough effect; inconclusive means small, poorly fitted or top-dose-only effect, or another doubt; inactive means no such curve, though single readings can be large; an effect the other way counts as inactive or inconclusive. Unless noted, on the % scale 0 is the no-effect control and ±100 the full control effect.

SMILES	HT1080-NT tox	HT1080 IDH1KD tx	DT40 TDP1 no CPT	TDP1 cell CPT	IL-1B inflam inh	ALOX12 inh
CC1CC(C)CN(C(=O)c2ccc3c(c2)N(Cc2ccccc2)C(=O)CS3=O)C1 (stereo not drawn)	.	.	.	.	.	-31%
CC(=O)c1ccc(N2CCN(C(=O)/C=C/c3ccc(S(=O)(=O)N4CCOCC4)cc3)CC2)cc1	-12%	-6%	15µM*	18µM*	13	2%
COc1ccc(OC)c(C(O)Cn2ccn3nc(-c4ccc(C(C)C)cc4)cc3c2=O)c1 (stereo not drawn)	.	.	.	.	.	15%
Clc1cccc(-c2cnc([C@@H]3COCCN3C3CCCCC3)[nH]2)c1	.	.	.	.	.	-17%[176 µM]
O=C(O)Cn1cc(/C=N/Nc2ccc([N+](=O)[O-])cn2)c2ccccc21	9%	12%	-3%	19%	37	?
Cc1cccc2sc(N(CCN(C)C)C(=O)c3cc(Cl)sc3Cl)nc12	9%	1%	?	?	-29	?
CN1CCCCC12Cc1ccccc1CN([S+](=O)([O-])c1ccccc1)C2 (stereo not drawn)	.	.	.	.	.	4%[6.33 µM]
CCCn1c(=O)c2ccc(C(=O)NCC(C)C)cc2n2c(SCc3ccccc3F)nnc12	.	.	.	.	.	9%
OC[C@H]1OC([S-])[C@H](O)[C@@H](O)[C@@H]1O.[Au+] (stereo partly drawn)	.	.	-86%	24µM*	.	.
COc1ccc(-c2cc3ccc(OCCN4CCN(CCO)CC4)cc3oc2=O)cc1	.	.	.	.	.	-4%
COCCN1C(=O)C(=O)/C(=C(/O)c2ccc(C)cc2)C1c1ccc(Cl)c(Cl)c1 (stereo not drawn)	.	.	.	.	.	-26%
COc1ccc2[nH]cc(C(C(=O)O)N3CCN(Cc4cccc(Cl)c4)CC3)c2c1 (stereo not drawn)	.	.	.	.	.	-6%
N#CCCCCS(=O)(=O)c1ccc2c(c1)OCCO2	.	.	.	.	.	-50%
COc1cccc(C(=O)O/N=C(\N)c2ccccn2)c1OC	-12%	-7%	7.3µM*	?	-5	16%
COc1ccc(C=Cc2cc(OC)c(OC)c(OC)c2)cc1O	.	.	.	.	.	4%
Cc1ccnc(-n2c(C)cc(/C=N/NC(=O)COc3cccc4cccnc34)c2C)c1	9%	22%	-4%	5%	-54*	246%
CCc1ccc2oc(=O)cc(CN3CCN(c4ccc(F)cc4)CC3)c2c1	-23%	-24%	16µM*	?	11	?
CCc1ccc(C(O)c2ncc(-c3cccc(OC)c3)[nH]2)cc1 (stereo not drawn)	-2%	-27%	9.2µM*	?	17	.
NC(=O)c1ccsc1NC(=O)COC(=O)c1ccc(Cl)cc1F	.	.	.	.	.	-4%
O=C1NC(=S)S/C1=C\c1ccc2ccccc2c1	0%	-2%	21µM*	?	-3	9%
Cc1cnc(CC2CCCN(C(=O)C3(c4ccccc4)CC3)C2)n1Cc1ccc(F)cc1 (stereo not drawn)	.	.	.	.	.	0%
CC(C)Cn1c(-c2ccncc2)nc2c1c(=O)[nH]c(=O)n2CC(C)C	.	.	.	.	.	8%
CC(=O)c1nn(-c2ccc(Br)cc2)cc1C(=O)c1ccccc1	-8%	-14%	-26%	5%	0	0%
Cc1cccc(C)c1NC(=O)C(c1ccc(C#N)cc1)n1c(=O)c(-c2cc3ccccc3[nH]2)nc2ccccc21 (stereo not drawn)	?	?	9.2µM*	12µM*	98	-13%
CCN1CCN(Cc2ccc(NC(=O)c3ccc(C)c(NC(=O)c4csc(-c5ccncc5)n4)c3)cc2C(F)(F)F)CC1	?	?	23µM*	16µM*	0	-9%
SMILES	HT1080-NT tox	HT1080 IDH1KD tx	DT40 TDP1 no CPT	TDP1 cell CPT	IL-1B inflam inh	ALOX12 inh
CCn1c(/N=C/c2ccccc2NS(=O)(=O)c2ccc(C)cc2)nc2ccccc21	-16%	-11%	?	29µM*	-10	.
O=C(Nc1ccc(C(=O)N2CCCc3ccccc32)cc1)c1cccs1	13%	-2%	?	8%	-80*	0%
Cc1ccc2c(CN(C)Cc3ccccc3)cc(=O)oc2c1C	?	?	15µM*	-22%	2	0%
O=C(CSc1ccc(-c2nc3ccccc3[nH]2)cn1)Nc1ccc(S(=O)(=O)NC2CC2)cc1	-19%	-10%	21µM*	26µM*	11	7%
CCOc1ccc2nc(Nc3nc(C)c(Cc4ccccc4)c(=O)[nH]3)nc(C)c2c1	.	.	.	.	.	-6%
O=C(Cn1c(=O)oc2cc(S(=O)(=O)N3CCCC3)ccc21)NCc1ccccn1	4%	7%	-26%	1%	1	14%
O=C(C1CCN(c2nc(-c3ccccc3)nc3c2CCC3)CC1)N1C[C@H]2CC[C@H]1C2	.	.	.	.	.	28%
CCOC(=O)c1[nH]c2ccccc2c1NC(=O)c1ccccc1OCC	.	.	0.73µM*	0.65µM*	.	-28%
OCC1CCCCC1CN1CCNCC1 (stereo not drawn)	.	.	.	.	.	-9%
COC(=O)c1ccccc1NC(=O)c1cc2cc(C)ccc2n1C	.	.	5.8µM*	6.5µM*	.	-10%
Cc1cc(C)n(CC(=O)N2CCc3nn(C)c(=O)n3CC2)n1	.	.	.	.	.	38%
O=C(Nc1ccc(Cl)cc1)C1CCN(C(=O)c2ncn3c2COC(c2ccccc2)C3)CC1 (stereo not drawn)	.	.	.	.	.	30%
CCOC(=O)C1CCN(c2nc3ccccc3nc2Cl)CC1	.	.	-11%	0%	.	0%
O=C(c1cn(-c2ccccc2)nc1-c1cccc([N+](=O)[O-])c1)N1CCCCC1	0%	3%	?	-16%	-95*	2%
CC(=O)N1CCN(C(=O)C[C@@H]2c3nc(NC(=O)C4CCCCC4)sc3C[C@@H]3[C@](C)(CO)[C@H](O)CC[C@]32C)CC1	.	.	.	.	.	-20%
O=C(NCc1ccccn1)C1CCN(C(=O)C2(c3ccc(F)cc3)CC2)CC1	.	.	.	.	.	34%
COc1ccc(CNS(=O)(=O)c2cc(C(=O)Nc3cc(Cl)cc(Cl)c3)ccc2F)cc1	.	.	?	?	.	-29%
O=C(NCC(Cl)c1ccc2ccccc2c1)c1c(F)cccc1F (stereo not drawn)	-11%	1%	-4%	-8%	-5	35µM*
CCOc1cc(-c2noc(-c3ncn4c3COC(c3ccc(OC)cc3)C4)n2)ccc1OC (stereo not drawn)	.	.	.	.	.	35%
COc1ccc(Cl)cc1-c1cc(C(=O)NC2CCCCC2)[nH]n1	?	?	?	?	-12	-4%
Cc1nc2ccccc2n1/N=C/c1ccc([N+](=O)[O-])o1	13µM*	10µM*	2.9µM*	1.8µM*	-97*	-3%
COc1ccc(C(=O)Nc2scc(-c3ccc(Cl)cc3Cl)c2C(N)=O)cc1	12%	1%	15µM*	?	?	14%

Screening data: PubChem, National Center for Advancing Translational Sciences (NCATS)
